Data as given in PubChem BioAssay (EPA / NIEHS).
Results filed as inconclusive are left out. The source made the active and inactive calls. How the source made its calls, unless noted: active means hit-call score of the fitted dose curve at least 0.9, where 1 is the maximum; inactive means score below 0.9.

Columns and labels:
[1] = CCTE_Harrill_HTTr_Viability_MCF7: CCTE's 6-hour Cell Viability Assessment for the High-Throughput Transcriptomics (HTTr) Platform, in MCF-7 cells cultured in DMEM + 10% fetal bovine serum, Harrill Lab (AID 2284010)
In short: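 Propidium iodide exclusion, imaged by high-content analysis, gauged viability after a six-hour exposure across eight concentrations. Cells were MCF-7 grown in DMEM with 10% fetal bovine serum; fits run in both directions against DMSO.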

[2] = CCTE_Harrill_HTTr_Apoptosis_MCF7: CCTE's 6-hour Apoptosis Assessment for the High-Throughput Transcriptomics (HTTr) Platform, in MCF-7 cells cultured in DMEM + 10% fetal bovine serum, Harrill Lab (AID 2284011)
In short: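 Read-out: CellEvent Caspase 3/7 Green signal by high content imaging, gain-of-signal indicating apoptosis. MCF-7 cells, DMEM + 10% FBS, eight-point dilution series, 6 h exposure. Curves fitted bidirectionally relative to DMSO negative control.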

[3] = CCTE_Harrill_HTTr_CellCount_MCF7: CCTE's Cell Proliferation Assessment for the High-Throughput Transcriptomics (HTTr) Platform, Harrill Lab (AID 2284012; active means hit-call score of the fitted dose curve at least 0.9, where 1 is the maximum;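 further: cells exposed to compound for six hours; intended direction is loss of nuclei count meaning fewer cells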)
In short: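 Cell count from high-content imaging of Hoechst-labeled nuclei serves as viability/growth readout. Chemicals were applied to MCF-7 cells in eight concentrations for six hours, with fitting in both directions relative to DMSO.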

Row | Structure (SMILES) | outcome [1] | outcome [2] | outcome [3] | AC50 [1]
1 | C=C(c1ccc(C(=O)O)cc1)c1cc2c(cc1C)C(C)(C)CCC2(C)C | inactive | inactive | – | –
2 | O=C(NO)c1ccccc1 | inactive | inactive | inactive | –
3 | CC(C)[C@@H]1CC[C@@H](C)C[C@H]1O | inactive | inactive | – | –
4 | CC(C)(c1ccc(Oc2ccc(N)cc2)cc1)c1ccc(Oc2ccc(N)cc2)cc1 | inactive | inactive | inactive | –
5 | Cc1[nH]nc2c1N=C(c1ccccc1Cl)c1cc([N+](=O)[O-])ccc1N2 | inactive | inactive | inactive | –
6 | CC1=NN(c2ccccc2)C(=O)C1 | inactive | inactive | – | –
7 | CC1=CC(=O)c2ccccc2C1=O | inactive | inactive | inactive | –
8 | c1cc2cccc3c4cccc5cccc(c(c1)c23)c54 | inactive | inactive | – | –
9 | Cc1ccccc1C(OCCN(C)C)c1ccccc1 (configuration not stated) | inactive | inactive | inactive | –
10 | O=C(c1ccccc1)c1ccccc1 | inactive | inactive | inactive | –
11 | c1cnc2c(c1)ccc1cccnc12 | inactive | inactive | inactive | –
12 | CS(=O)(=O)c1ccc([C@@H](CC2CCCC2)C(=O)Nc2cnccn2)cc1Cl | inactive | inactive | inactive | –
13 | CCCCCCCCCCCCCCC | inactive | inactive | inactive | –
14 | NC(=NCCCCCCN=C(N)/N=C(\N)Nc1ccc(Cl)cc1)/N=C(\N)Nc1ccc(Cl)cc1 | – | inactive | – | 70 µM (active)
15 | CCCCCCCCCC=CCC1CC(=O)OC1=O (configuration not stated) | inactive | inactive | – | –
16 | NS(=O)(=O)O | inactive | inactive | – | –
17 | Cc1cncc(C)c1 | inactive | inactive | inactive | –
18 | CC(=O)Nc1ccc(S(N)(=O)=O)cc1 | inactive | inactive | inactive | –
